The values below come from PubChem BioAssay.

For assay [1], the system named is Human papillomavirus type 1a protein E7 (residues 44-93). Put plainly: HPV1a E7 fragment binders on microarrays, primary screen, biochemical, small-molecule microarray, residues 44-93, 635 nm fluorescence (AID 1108).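 Note: E7 fragment applied at 1 µg/mL in TBST for 1 h at 4 C; score combines spot fluorescence with its signal to noise ratio.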 As to conditions: small-molecule microarray binding, fluorescence 635 nm; higher = more signal.
Assay [2] is described as follows: modulators of HCV replicon luciferase signal, primary screen, HCV replication inhibitor project, Huh7 cells, luciferase reporter (AID 1109).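 Note: huh7 hepatoma cells harbouring a luciferase neomycin HCV replicon reporter; luciferase luminescence as measure of HCV replicon replication; test concentration not given here.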 Particulars: 48 h, higher = more signal. (In general: Replicon systems follow genome replication, usually without infectious particles.)
For assay [3], the target named is Left-right determination factor 2 (Homo sapiens) (UniProt O00292). Put plainly: LEFTY2 binders on small-molecule microarrays, primary screen, biochemical, small-molecule microarray, 635 nm fluorescence scan (AID 1110). Particulars: LEFTY2 binding, higher = more signal.
Chain of Left-right determination factor 2 (Homo sapiens) (O00292 whole entry, looked up): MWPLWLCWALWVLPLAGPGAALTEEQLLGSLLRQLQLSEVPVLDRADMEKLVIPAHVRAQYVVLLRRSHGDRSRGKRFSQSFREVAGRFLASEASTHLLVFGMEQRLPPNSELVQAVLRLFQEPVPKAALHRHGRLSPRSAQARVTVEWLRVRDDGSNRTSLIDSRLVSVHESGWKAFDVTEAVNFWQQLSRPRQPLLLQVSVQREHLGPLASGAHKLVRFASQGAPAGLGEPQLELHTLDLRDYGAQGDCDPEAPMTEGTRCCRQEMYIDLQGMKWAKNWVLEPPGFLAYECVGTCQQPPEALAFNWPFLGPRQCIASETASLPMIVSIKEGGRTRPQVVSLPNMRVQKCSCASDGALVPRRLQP
Assay [4] concerns the target Calmodulin-1 (Homo sapiens) (UniProt P0DP23). Put plainly: CALM1 binders on microarrays, EGTA buffer, profiling panel, biochemical, small-molecule microarray, Cy5-labelled CALM1 (AID 1111).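 Note: labelled calmodulin applied in Tris saline Tween buffer holding calcium plus EGTA and DTT.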 As to conditions: Cy5-CALM1 binding fluorescence, higher = more signal.
Assay [5] has the same target. Put plainly: calcium-bound CALM1 binders on microarrays, profiling panel, artefact control for SMM control-protein annotation, biochemical, small-molecule microarray, Cy5-labelled CALM1, plus calcium (AID 1112).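 Note: score merges spot fluorescence with signal to noise from triplicate slides.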 Particulars: Cy5-CALM1 binding fluorescence, higher = more signal.
Assay [6] can be described thus: small-molecule microarray binders of probe aWnt5a, primary screen, biochemical, biotinylated probe, 635/667 nm fluorescence (AID 1113).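 Note: score merges 667 nm fluorescence intensity with signal-to-noise per printed feature.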 Particulars: higher = more signal.
The nature of assay [7]: small-molecule microarray binders of probe aShh, primary screen, biochemical, biotinylated probe, 635/667 nm fluorescence (AID 1114).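 Note: probe is biotin-labelled aShh protein from a stem cell growth factor screen; measures binding of labelled protein to compounds printed on the slide; score merges feature fluorescence at 667 nm with signal-to-noise.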 As to conditions: higher = more signal.
Assay [8] is described as follows: small-molecule microarray binders of probe aNog, primary screen, biochemical, biotinylated probe, 635/667 nm fluorescence (AID 1115).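 Note: probe is biotinylated aNog protein used at 0.15 µg/mL for 1 h at 4 C; z-score combines 667 nm fluorescence of each spot with its signal to noise.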 As to conditions: higher = more signal.
In assay [9] the target is Torsin-1A-interacting protein 1 (Homo sapiens) (UniProt Q5JTV8). Put plainly: LAP1 binders from COS7 cell lysate, primary screen, small-molecule microarray, 635/667 nm fluorescence (AID 1116). Particulars: COS7-hLAP1 lysate binding, 635 nm fluorescence, higher = more signal.
Chain of Torsin-1A-interacting protein 1 (Homo sapiens) (Q5JTV8 whole entry, looked up): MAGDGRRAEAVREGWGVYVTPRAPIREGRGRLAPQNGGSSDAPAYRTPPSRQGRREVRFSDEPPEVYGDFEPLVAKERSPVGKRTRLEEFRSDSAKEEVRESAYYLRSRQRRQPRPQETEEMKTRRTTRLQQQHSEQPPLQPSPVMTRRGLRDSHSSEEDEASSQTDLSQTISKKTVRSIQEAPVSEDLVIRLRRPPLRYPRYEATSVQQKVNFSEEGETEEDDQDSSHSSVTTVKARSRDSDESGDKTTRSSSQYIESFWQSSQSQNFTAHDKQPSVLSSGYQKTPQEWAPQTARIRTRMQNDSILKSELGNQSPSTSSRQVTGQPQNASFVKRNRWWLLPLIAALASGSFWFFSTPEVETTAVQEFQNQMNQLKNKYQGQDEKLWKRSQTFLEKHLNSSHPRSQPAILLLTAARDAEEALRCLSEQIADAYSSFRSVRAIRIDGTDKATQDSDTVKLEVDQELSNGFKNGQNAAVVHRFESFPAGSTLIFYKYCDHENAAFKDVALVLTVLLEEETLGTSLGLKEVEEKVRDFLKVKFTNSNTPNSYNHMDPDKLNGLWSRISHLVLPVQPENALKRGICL
Assay [10] concerns the target Alpha-bungarotoxin (Bungarus multicinctus) (UniProt P60615). Put plainly: alpha-bungarotoxin binders on microarray, profiling panel, artefact control for SMM control protein annotation, biochemical, small-molecule microarray, Alexa647 label, 635/667 nm fluorescence (AID 1117). As to conditions: alpha-BTX-A647 binding fluorescence, higher = more signal.
A further assay addresses Albumin (Bos taurus) (UniProt P02769). Put plainly: bovine serum albumin binders on microarray, profiling panel, artefact control for SMM control protein annotation, biochemical, small-molecule microarray, Alexa647 label, 635/667 nm fluorescence (AID 1118).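 Note: score merges 667 nm emission intensity and signal-to-noise per printed compound spot.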 Particulars: BSA-A647 binding, fluorescence 635 nm, higher = more signal.
The nature of assay [11]: small-molecule microarray binders of probe aXIP, primary screen, biochemical, NeuroSMM set, 635/667 nm fluorescence (AID 1119).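 Note: probe is the protein aXip251-270 applied at 1 µg/mL to compound-printed slides; binding of probe to printed compounds measured as 667 nm fluorescence plus signal to noise.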 As to conditions: higher = more signal, called active from +8 up or from −8 down.
Assay [12] in a line: small-molecule binders of probe aNOTCH3, primary screen, biochemical, small-molecule microarray, 635/667 nm fluorescence (AID 1120).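 Note: probe is a biotin-tagged antibody raised against NOTCH3 rather than NOTCH3 protein; score merges spot fluorescence near 667 nm with spot signal to noise.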 Particulars: higher = more signal.
Assay [13] in a line: small-molecule binders of probe aNOTCH2, primary screen, biochemical, small-molecule microarray, 635/667 nm fluorescence (AID 1121).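 Note: score merges feature fluorescence read at 667 nm with its signal to noise.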 As to conditions: higher = more signal.
Assay [14] concerns the target Carbonic anhydrase 2 (Homo sapiens) (UniProt P00918). Put plainly: CAII small-molecule binders, profiling panel, biochemical, small-molecule microarray, Alexa647-labelled CAII (AID 1122). Particulars: CAII-A647 binding fluorescence, higher = more signal.
A short description of assay [15]: COS7 lysate on small-molecule microarray, probe aHis, 635 nm (AID 1123).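 Note: z-score combines 667nm fluorescence intensity with signal-to-noise per printed compound spot.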 As to conditions: COS7 cell lysate, fluorescence, higher = more signal.
The nature of assay [16]: compound binding in COS7 lysate, probe aLAP1, primary screen, cell lysate, small-molecule microarray (AID 1124).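 Note: lysate comes from COS7 cells expressing LAP1 and is applied at 0.3 µg/mL; score merges spot fluorescence near 667 nm with signal-to-noise over triplicate slides.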 As to conditions: probe aLAP1, fluorescence, higher = more signal.
Another assay has as its system Sam68 (KHDRBS1). Put plainly: Sam68 small-molecule binders, primary screen, biochemical, small-molecule microarray, 635 nm fluorescence (AID 1125).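 Note: score merges 667 nm channel intensity with signal to noise over triplicate slides.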 Particulars: small-molecule microarray binding, higher = more signal.
In assay [17] the test system is Chordin-like protein 2 (CHRDL2). Put plainly: CHRDL2 small-molecule binders, primary screen, biochemical, small-molecule microarray, 635 nm fluorescence (AID 1126).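 Note: printed compound slides probed with Chrdl2 protein at 4 µg/mL for 1 h at 4 C; score merges 667 nm emission intensity with signal to noise over three replicate slides.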 As to conditions: small-molecule microarray binding, fluorescence 635 nm; higher = more signal.
In assay [18] the target is Concanavalin-A (Canavalia ensiformis) (UniProt P02866). Put plainly: ConA small-molecule binders, primary screen, artefact control for SMM control protein annotation, biochemical, small-molecule microarray, Alexa647 label, 635 nm (AID 1127).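 Note: z combines 667 nm emission intensity with signal-to-noise across three replicate slides.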 As to conditions: ConA-A647 binding fluorescence, higher = more signal.
Chain of Concanavalin-A (Canavalia ensiformis) (P02866 whole entry, looked up): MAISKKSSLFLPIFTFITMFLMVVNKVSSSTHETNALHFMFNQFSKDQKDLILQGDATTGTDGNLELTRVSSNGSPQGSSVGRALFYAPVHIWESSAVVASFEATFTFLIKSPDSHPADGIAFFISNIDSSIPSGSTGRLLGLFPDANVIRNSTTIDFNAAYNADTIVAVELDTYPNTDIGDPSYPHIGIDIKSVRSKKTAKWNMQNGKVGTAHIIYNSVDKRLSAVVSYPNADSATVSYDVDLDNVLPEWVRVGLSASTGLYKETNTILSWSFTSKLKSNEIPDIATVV

Activity calls are given as the source filed them.

Chain of Albumin (Bos taurus) (P02769 whole entry, looked up): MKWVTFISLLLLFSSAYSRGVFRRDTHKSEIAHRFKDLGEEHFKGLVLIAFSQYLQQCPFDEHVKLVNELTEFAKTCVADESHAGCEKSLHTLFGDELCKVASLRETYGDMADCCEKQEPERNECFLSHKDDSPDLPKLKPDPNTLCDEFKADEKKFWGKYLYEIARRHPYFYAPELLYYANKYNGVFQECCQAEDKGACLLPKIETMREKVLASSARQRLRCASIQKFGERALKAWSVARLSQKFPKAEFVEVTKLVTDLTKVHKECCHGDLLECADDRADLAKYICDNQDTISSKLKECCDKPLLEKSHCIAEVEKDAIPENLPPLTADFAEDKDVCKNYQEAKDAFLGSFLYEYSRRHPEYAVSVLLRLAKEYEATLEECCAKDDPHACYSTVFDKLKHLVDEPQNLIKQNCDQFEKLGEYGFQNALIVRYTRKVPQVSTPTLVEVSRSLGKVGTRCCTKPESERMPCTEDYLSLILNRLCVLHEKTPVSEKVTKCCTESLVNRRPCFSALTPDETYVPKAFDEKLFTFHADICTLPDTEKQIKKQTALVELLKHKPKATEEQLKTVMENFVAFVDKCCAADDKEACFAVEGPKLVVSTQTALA
Chain of Alpha-bungarotoxin (Bungarus multicinctus) (P60615 whole entry, looked up): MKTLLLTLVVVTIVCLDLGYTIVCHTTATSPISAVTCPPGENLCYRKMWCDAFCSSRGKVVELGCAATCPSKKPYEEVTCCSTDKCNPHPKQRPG

As for `CN(C)CCCCNC(=O)[C@H]1C[C@H]2C(=O)N[C@@H](CCCC[N+](C)(C)C)C(=O)N2[C@H]1c1ccc(O)cc1`, the composite z-score is -1.55 in [1]; -0.0658 in assay [3]; -0.0691 in assay [4]; -0.441 in assay [5]; -0.208 in assay [6]; -0.2 in assay [7]. Further, the composite z-score in [8] was -0.253; in assay [9], -0.511; in assay [10] it was 0.15; with Albumin (Bos taurus), -0.165; in assay [12], -0.208; in [13], 0.2. Moreover, the composite z-score was 0.716 in assay [14]; -0.287 in [15]; 0.106 in assay [16]; -0.863 in the assay with Sam68 (KHDRBS1); -0.187 in [17]; 0.343 in [18]. In addition, the z-score in [2] is -0.027. In addition, the composite Z-score in assay [11] was 0.261 (inactive).
As for `COC(=O)[C@@]1(Cc2ccccc2)[C@H]2c3cc(C(=O)N4CCCC4)n(CCSCCO)c3C[C@H]2CN1C(=O)c1ccccc1`, the composite z-score was 1.45 in assay [1]; -0.491 in assay [3]; 2.26 in [4]; 1.29 in [5]; 0.145 in assay [6]; 0.417 in [7]. Besides, the composite z-score amounted to 2.24 in [8]; 2.04 in [9]; 0.606 in assay [10]; 1.05 with Albumin (Bos taurus); 0.543 in assay [12]; 0.187 in assay [13]. The composite z-score is 0.841 in assay [14]; 3.57 in assay [15]; 1.22 in assay [16]; 1.12 in the assay on Sam68 (KHDRBS1); -0.997 in assay [17]; 0.554 in assay [18]. Further, the z-score in [2] is -1.12. In [11], the composite Z-score is -0.176 (inactive).
As for `CN1C(=O)C2C=CC(C(O)c3ccc(I)cc3)N(Nc3ccccc3)C2C1=O` (stereo not given), the composite z-score came out at 1.33 in [1]; 0.136 in assay [3]; 1.63 in [4]; 0.544 in [5]; 0.172 in [6]; 0.36 in assay [7]. In addition, the composite z-score in [8] was 0.551; in assay [9], 0.0151; in assay [10], 1.26; in the assay with Albumin (Bos taurus), 0.939; in [12] it was 0.323; in [13], -0.0389. The composite z-score in assay [14] was found to be 0.547; in assay [15], 1.91; in assay [16], 0.595; with Sam68 (KHDRBS1) it was 1.14; in assay [17] it was 0.569; in [18], 1.15. Besides, the z-score in [2] was 0.132. Also, the composite Z-score in assay [11] was 0.412 (inactive).
`CCOC(=O)C1=C[C@@H](C(C)(C)C)N(S(=O)(=O)c2ccc(C)cc2)[C@H]1c1cccc(Cl)c1`: the composite z-score in [1] came to 0.941; in assay [3], 0.553; in [4], 1.09; in assay [5], 0.321; in assay [6] it was 0.137; in assay [7] it was 0.186. The composite z-score in assay [8] was -0.136; in [9], 0.715; in [10], 1.27; in the assay with Albumin (Bos taurus), 0.91; in assay [12], 0.0311; in assay [13] it was -0.037. The composite z-score in assay [14] worked out at 0.232; in assay [15], 1.15; in assay [16] it was 0.596; in the assay on Sam68 (KHDRBS1) it was 1.3; in assay [17] it was 0.0761; in [18], 1.11. The same molecule returned a z-score in assay [2] of -2.85. Besides, the composite Z-score in assay [11] is -0.244 (inactive).
As to `O=C1O[C@H](c2ccccc2)[C@H](c2ccccc2)N2[C@H]1[C@@H](C(=O)Nc1nc3ccccc3s1)[C@]1(C(=O)Nc3ccc(C#CC4=CCCCC4)cc31)[C@H]2c1ccc(O)cc1`, the composite z-score in assay [1] is 1.38; in [3], 0.0561; in [4], 1.18; in [5], 0.366; in assay [6] it was -0.0203; in assay [7] it was 0.0465. In addition, the composite z-score in [8] was 0.178; in assay [9], 1.17; in assay [10] it was 1.4; with Albumin (Bos taurus), 0.658; in [12], 0.278; in assay [13], -0.117. Besides, the composite z-score in assay [14] is 0.185; in assay [15] it was 2.16; in assay [16] it was -0.0648; in the assay with Sam68 (KHDRBS1), 1.3; in assay [17] it was -0.12; in assay [18], 0.973. This molecule displayed a z-score in [2] of -0.832. Also, the composite Z-score in assay [11] was 0.156 (inactive).
On to `COc1ccc([Si](C)(C)[C@H]2[C@H](CC(=O)N3Cc4ccccc4C[C@H]3CO)O[C@@]3(C(=O)N(Cc4ccc(N5C(=O)c6cccc7cccc5c67)cc4)c4ccccc43)[C@@H]2C)cc1`, for which the composite z-score in assay [1] was 1.3; in [3] it was 0.952; in assay [4], 0.732; in [5] it was 0.049; in [6], -0.124; in assay [7] it was -0.279. For the same molecule, the composite z-score in [8] was -0.49; in assay [9], 1.65; in assay [10], 0.609; with Albumin (Bos taurus), 0.502; in assay [12], -0.0647; in assay [13], -0.207. In addition, the composite z-score stood at 0.376 in assay [14]; 0.822 in [15]; 0.295 in assay [16]; 1.3 with Sam68 (KHDRBS1); 1.13 in assay [17]; 1.08 in [18]. The molecule also displayed a z-score in assay [2] of -3.26. Besides, the composite Z-score in assay [11] was 0.858 (inactive).
